# Measured values reported in PubChem BioAssay (Tox21).
# Records with an inconclusive call do not appear. Active and inactive are the calls of the source. The call rests on the fitted dose curve; in most records, active means well fitted inhibition curve with a large enough effect in the repeat runs; inconclusive means weak or mixed curves; inactive means no such curve, though single readings can be large or run the other way.
# Biological target: Cytochrome P450 2C19 (Homo sapiens) (UniProt P33261)
# Assay: Cytochrome P450 Family 2 Subfamily C Member 19 (CYP2C19) small molecule antagonists: luciferase reporter qHTS assay (AID 1671197); further: nearly all actives have a fitted effect of over 65% in size
# Conditions: P450-Glo CYP2C19 enzyme, luciferin luminescence, 1 h; series mostly up to 115 µM; activity change, negative = inhibition: at the top concentration
# Description: National Center for Advancing Translational Sciences [NCATS]
# U.S. Environmental Protection Agency [EPA]
# National Institutes of Environmental Health Sciences [NIEHS]
# National Toxicology Program [NTP]
# U.S. Food and Drug Administration [FDA]
# Cytochrome P450 (CYP) enzymes are membrane-bound hemeproteins that play a key role in metabolism of drugs and xenobiotics. Evaluation of the effect of chemicals on CYP isozymes is useful to minimize the adverse drug reactions and toxicities in drug development process. Tox21 chemicals were tested for their effect on CYP enzyme activities by using P450-Glo (TM) screening systems (Promega Corporation, Madison, WI). These systems provide a luminescent method containing proluciferin substrates and are converted to luciferin products by CYP isozymes. The luciferin products formed are detected with a luciferin detection reagent, and the amount of light produced is proportional to CYP activity. P450-Glo (TM) CYP2C19 screening system (Catalog. No. V9880) was used to detect the compounds that interfere in CYP2C19 activity. The positive control compound used for CYP2C19 assay is ketoconazole (Sigma-Aldrich, St. Louis, MO).
# Tox21 Assay Protocol Summary:
# Two ul of enzyme-substrate mix was dispensed into medium binding white/solid 1536-well plates (Greiner Bio-One North America Inc., Monroe, NC) using a BioRaptr Flying Reagent Dispenser (FRD, Beckman Coulter, Brea, CA). Compounds dissolved in DMSO and positive control (ketoconazole) were transferred to the assay plates at 23 nl using a Pintool station (Wako, San Diego, CA). The assay plates were incubated at room temperature for 10 min. Then 2 ul of NADPH regeneration solution was added to each well of the assay plates using an FRD and incubated at 37C for 1 h. The reaction was stopped by adding 4 ul of detection reagent using an FRD and after 20 min incubation at room temperature the luminescence signal was measured using a ViewLux plate reader (Perkin Elmer, Shelton, CT). Data were expressed as relative luminescence units.
# On the % scale 0 is the no-effect control and ±100 the full control effect; potency means the concentration at half of the fitted maximal effect.
# Sequence of Cytochrome P450 2C19 (Homo sapiens) (P33261 whole entry, looked up): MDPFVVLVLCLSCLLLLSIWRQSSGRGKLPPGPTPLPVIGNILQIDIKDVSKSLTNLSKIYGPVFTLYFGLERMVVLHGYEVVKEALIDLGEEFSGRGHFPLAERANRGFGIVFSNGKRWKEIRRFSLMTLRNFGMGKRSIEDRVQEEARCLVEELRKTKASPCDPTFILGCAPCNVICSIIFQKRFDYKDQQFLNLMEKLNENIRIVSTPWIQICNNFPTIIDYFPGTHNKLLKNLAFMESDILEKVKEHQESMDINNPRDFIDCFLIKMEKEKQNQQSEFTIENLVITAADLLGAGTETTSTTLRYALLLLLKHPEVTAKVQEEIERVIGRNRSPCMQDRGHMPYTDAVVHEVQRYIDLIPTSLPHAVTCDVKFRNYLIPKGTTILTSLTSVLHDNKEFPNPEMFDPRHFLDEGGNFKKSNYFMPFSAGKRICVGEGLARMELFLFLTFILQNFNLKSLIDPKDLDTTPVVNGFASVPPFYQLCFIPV
SMILES,Potency,"activity change, negative = inhibition"
CCCCCC1CCCC(=O)O1 (stereo not given),79.6 µM (active),–
CC(C)c1ccccc1O,–,39.5% (inactive)
CCCCCCCCCOCC1CO1 (stereo not given),52.2 µM (active),–
CCCCC(=O)N(C)C,–,8.98% (inactive)
CNC(=O)C(c1ccccc1)c1ccccc1,20 µM (active),–
CCCCCCCC[Si](OCC)(OCC)OCC,–,-3.61% (inactive)
O=S(=O)(O)CCO,–,20.3% (inactive)
O=C1NC2NC(=O)NC2N1 (stereo not given),–,-23.4% (inactive)
O=C1c2ccccc2-c2ccccc21,57.9 µM (active),–
Oc1ccccc1Cc1ccccc1O,10 µM (active),–
CC(C)(C)NCCO,–,-14.8% (inactive)
CCN(CCO)c1cccc(C)c1,35.6 µM (active),–
NC(Cc1c[nH]c2ccccc12)C(=O)O (stereo not given),24.7 µM (active),–
CCOC(=O)C(C)(C)C,–,-8.94% (inactive)
O=C(O)Cc1cccc(-c2cc(CCCCCCc3ccc(O[C@H]4O[C@H](CO)[C@@H](O)[C@H](O)[C@@H]4O)c(-c4cccc(CC(=O)O)c4)c3)ccc2O[C@H]2O[C@H](CO)[C@@H](O)[C@H](O)[C@@H]2O)c1,–,11.7% [at 0.435 µM] (inactive)
c1ccccc1,–,9.19% (inactive)
COc1cc2c3cc1Oc1cc(ccc1O)C[C@@H]1c4c(cc(OC)c(O)c4Oc4ccc(cc4)C[C@@H]3N(C)CC2)CC[N+]1(C)C,–,21.5% [at 52.9 µM] (inactive)
COC(=O)CCC(=O)O,–,12.8% (inactive)
CCC(CO)CO,–,7.9% (inactive)
CCCCCCCCCCCCCC(=O)OC,–,17% (inactive)

SMILES,Potency,"activity change, negative = inhibition"
F[Si-2](F)(F)(F)(F)F,–,4.52% (inactive)
CN(C1CCCCC1)S(=O)(=O)c1ccccc1N,3.17 µM (active),–
Cc1nc2n(c(=O)c1CCN1CCC(C(=O)c3ccc(F)cc3)CC1)CCS2,–,10.5% [at 52.9 µM] (inactive)
C=CCOC(=O)c1ccc(C(=O)OCC=C)c(C(=O)OCC=C)c1,0.159 µM (active),–
COc1ccc(N=Nc2cc(C)c(N=Nc3ccc(S(=O)(=O)O)cc3)cc2OC)cc1,–,-15.8% (inactive)
CO[Si](CCCS)(OC)OC,–,-11.1% (inactive)
CC(=O)/C=C/c1ccco1,–,13.3% (inactive)
Nc1ccc(C(=O)OCC(O)CO)cc1 (stereo not given),17.4 µM (active),–
Nc1cc(S(=O)(=O)O)ccc1S(=O)(=O)O,–,-11.7% (inactive)
CCCCCCCC/C=C\CCCCCCCC(=O)OC[C@@H](O)[C@H]1OC[C@H](O)[C@H]1O,–,-19% (inactive)
O=C(O)C(=O)Nc1cccc(-c2nn[nH]n2)c1,–,26.9% [at 52.9 µM] (inactive)
O=C1OC(=O)c2ccccc21,–,0.538% (inactive)
C=CCCCCCCCCCCC,–,11.6% [at 10.5 µM] (inactive)
Nc1ccc(S(=O)(=O)NC(=O)c2ccccc2)cc1,–,10.5% [at 52.9 µM] (inactive)
CC(=O)c1ccc2c(c1)CCCC2,79.6 µM (active),–
C=C(C)[C@@H]1CC[C@@H](C)C[C@@H]1O,–,-2.64% (inactive)
NC(=O)C1(N2CCCCC2)CCN(CCCC(=O)c2ccc(F)cc2)CC1,–,26.4% [at 52.9 µM] (inactive)
CCOC(=O)CC(CC(=O)OCC)(OC(C)=O)C(=O)OCC,12.6 µM (active),–
CCCCCCCCCCCCCCCCI,–,-28.1% [at 23.6 µM] (inactive)
Cc1cccc(C(=O)O)c1[N+](=O)[O-],–,-11.7% (inactive)
